Bioassay records (PubChem BioAssay)
Only some compounds are listed: those with a hit (about 19% of all), similar ones and a draw of the others.
DT40 TDP1 CPT: DT40-hTDP1 cell growth loss with CPT; chicken DT40 Tdp1-/-;hTDP1 cells + 20 nM CPT, ATP luminescence, 48 h; Potency, µM (highest dose often 46.2 µM), usual class: inhibitors; 12% of 420,000 active; AID 686979; further: nearly all actives have a fitted effect of over 55% in size
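Chicken DT40 Tdp1-/- cells stably complemented with human TDP1 were seeded at 400 cells/well in medium containing 20 nM camptothecin, exposed to pin-transferred compounds, and grown at 37 °C for at least 48 hr. Viability was read as ATP luminescence.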
SW480 rereplic: inducers of DNA re-replication in SW480 colon cancer cells; SW480 DNA re-replication, Hoechst DNA content imaging, 48 h; Potency, µM (top dose mostly 46.1 µM), usual class: activators; 1.8% of 340,000 active; further: nearly all actives have a fitted effect of over 55% in size
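Per well, 250 cells were exposed to pinned compound for 48 hr. Nuclear DNA was visualised with Hoechst (40 min, 37 C) and total object intensity recorded by fluorescence scanning.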
IL1B secr inh: blocks inflammasome-driven IL-1 beta release. THP-1 LPS/ATP IL-1B secretion, AlphaLISA, 16 h; stronger effect = lower value. activity change, % at 57.5 µM. 4.7% of 360,000 active. AID 743279; in the data active means activity change below about -50%; inconclusive means mostly about -30% to -49%
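THP-1 cells pretreated 1 hr with compounds (up to 57.5 uM final), then stimulated with LPS (250 ng/mL final) plus ATP (1.25 mM final); secreted IL-1B measured by AlphaLISA after 16 hr, decreased signal indicating inhibition.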
TDP1 cell noCPT: qHTS for Inhibitors of human tyrosyl-DNA phosphodiesterase 1 (TDP1): qHTS in cells in absence of CPT; AID 686978, 2013; 15% of 420,000 active; Potency, µM (series often up to 46.2 µM), actives largely listed as inhibitors; DT40 Tdp1-/- hTDP1 cells, no CPT, ATP luminescence, 48 h; further: nearly all actives have a fitted effect of over 55% in size
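Seeded 400 DT40-hTDP1 cells/well (vehicle DMSO, no 20 nM CPT); pinned compounds; ≥48 hr at 37 °C; CellTiter-Glo luminescence as viability measure.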
MCF10A rereplic: induces DNA re-replication in MCF 10a normal breast cells | MCF 10A DNA re-replication, Hoechst nuclear intensity, 48 h | 2.9% of 350,000 active | Potency, µM (doses to about 46.1 µM), usual class: activators; further: nearly all actives have a fitted effect of over 50% in size
Chronic BCR inh: chronic active BCR signaling inhibition | Potency, µM (titrated, usually from 46.1 µM), most hits filed as inhibitors | 0.05% of 340,000 active | ABC-DLBCL IkBa-CBG/CBR reporter, luminescence ratio, 4 h | AID 493014; active means well fitted inhibition curve with a large enough effect in the signal ratio, with a control signal flat, not every such curve was filed as active; inconclusive means small, poorly fitted or top-dose-only effect, or effect the other way, or a change in a side signal; the % refers to the signal ratio
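TMD8 human ABC-DLBCL cells with doxycycline-inducible IκBα–green luciferase fusion and unfused red luciferase, in 0.5% FBS medium; compounds up to 46 uM, 4 h at 37C. Green/red luminescence ratio, filter-overlap corrected, fitted to concentration-response curves.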
Numbers stand for hits; . = inactive; ? = inconclusive; / = no result shown; ! = not active in a repeat; [ ] = dose if it differs, or a comment. Unless noted, the call rests on the fitted dose curve; in most records, active means well fitted curve in the direction sought with a large enough effect; inconclusive means small, poorly fitted or top-dose-only effect, or another doubt; inactive means no such curve, though single readings can be large; an effect the other way counts as inactive or inconclusive.

SMILES	DT40 TDP1 CPT	SW480 rereplic	IL1B secr inh	TDP1 cell noCPT	MCF10A rereplic	Chronic BCR inh
CCOc1ccc(CCn2c3c(c(=O)[nH]c2=O)C(NC(=O)c2ccccc2)(C(F)(F)F)C(=O)N3)cc1OCC (stereo unspecified)	.	/	/	.	/	/
CCCCNc1nc(N)nc(-c2cc(Cl)ccc2O)n1	18µM	?	-84	16µM	21µM	?
COc1ccccc1N1CCN(S(=O)(=O)c2c(C)sc3ncn(CC(=O)Nc4ccccc4F)c(=O)c23)CC1	.	/	/	.	/	/
COc1ccc2[nH]c3c(c2c1)CCN1C(=O)N([C@@H](C)C(=O)NCCc2ccc(OC)c(OC)c2)C(=O)[C@]31C	23µM	.	.	15µM	.	.
CC1(C)CC(=O)C2=C(C1)NC(Nc1nc3ccccc3o1)=NC2c1cccc(O)c1 (stereo unspecified)	.	/	/	?	/	/
Cc1ccc(NS(=O)(=O)c2ccccc2Cl)c2c1CC(C)(C)O2	20µM	.[9.22 µM]	.	14µM	.	.
COc1ccccc1NC(=S)N(Cc1cccnc1)Cc1ccccc1Cl	.	.	.	?	.	?
CCOC(=O)C1CCN(C(=O)COC(=O)c2ccc3[nH]c4c(c3c2)CCCC4)CC1	13µM	.	?	12µM	?	.
Cc1n[nH]c(C)c1S(=O)(=O)N1CCCC(C(=O)Nc2ccc(Cl)cc2)C1 (stereo unspecified)	?	/	/	7.3µM	/	/
CCc1nc2ccc(C(=O)NCCCn3ccnc3)cn2c1N(C)Cc1ccc(OC)cc1	?	/	.	15µM	/	/
Cn1c(=O)n(CC(=O)Nc2ccccc2)c2ccccc21	.	.	.	.	.	.
CCc1ccc(NC(=O)CSc2nc3ccccc3nc2Cc2ccc(C)cc2)cc1	?	/	/	16µM	/	/
CCN1C(=O)[C@H]2[C@@H](c3ccc(OC)cc3)N[C@]3(CCCN(Cc4ccc(OC)cc4)C3=O)[C@H]2C1=O	.	/	.	.	/	/
O=C(Cc1ccccc1)N/N=C/c1ccccn1	.	.	.	.	.	/
O=c1cnn([C@@H]2O[C@H](CO)[C@@H](O)[C@H]2O)c(=O)[nH]1	11.6µM	.	.	2.31µM	.	.
Cc1cc2c(cc1S(=O)(=O)Nc1cccc(Cl)c1C)n(C)c(=O)c(=O)n2C	.	/	/	?	/	/
N#Cc1cccc(NC(=O)N2CCC3(CC2)CCN(C(=O)c2cnccn2)CC3)c1	.	/	/	.	/	/
COc1cccc(-c2cc(C(F)(F)F)n3nc(C)c(-c4ccccc4)c3n2)c1	.	/	/	.	/	/
O=C(NCc1cccnc1)/C(=C\c1ccc(-c2ccc(Br)cc2)o1)S(=O)(=O)c1ccccc1	2.9µM	15µM	-105	3.3µM	7.3µM	?
CCOc1ccccc1-c1nc(Cn2c(=O)cc(C)c3c(C)nn(-c4ccccc4)c32)c(C)o1	.	/	/	.	/	/
NC(=O)c1ccccc1OCc1nnc(-c2ccccc2Br)o1	23.1µM	.	.	29.1µM	.	.
O=C(COC(=O)/C=C/c1ccccc1[N+](=O)[O-])NNC(=O)c1ccc(F)cc1	.	.	.	.	.	.
COCCn1c(C)cc(/C=C2/NC(=O)N(Cc3ccc(C)cc3)C2=O)c1C	.	.	.	?	.	.
COc1cccc(CNC(=O)CCc2c(C)c3ccc(O)c(C)c3oc2=O)c1	.	/	/	.	/	/
Cc1ccc(NC(=O)CN(C)C(=O)Cc2ccc3c(c2)CCC3)cc1	?	.	.	.	.	.
SMILES	DT40 TDP1 CPT	SW480 rereplic	IL1B secr inh	TDP1 cell noCPT	MCF10A rereplic	Chronic BCR inh
COc1ccccc1NC(=O)Nc1nnc(C(C)c2ccccc2)s1 (stereo unspecified)	.	?	.	.	23µM	.
Cc1cc(C(=O)CN2C(=O)C(=O)N(Cc3ccccc3)C2=O)c(C)n1CC1COc2ccccc2O1 (stereo unspecified)	.	.	.	18µM	4.6µM	.
CC(C)(C)NCc1ccccc1OCc1cccs1	.	.	?	.	.	.
CCOc1ccccc1NC(=O)C1=C(C)Nc2ncnn2C1c1ccc(C)o1 (stereo unspecified)	.	/	/	.	/	/
Cc1ccc([C@H]2C[C@H](n3cc(C4CC4)nn3)[C@@H](O)CN2C(=O)c2cccs2)cc1	.	/	.	.	/	/
CCOc1cc(/C=C2/SC(=S)N(CC3CCCO3)C2=O)ccc1O (stereo unspecified)	?	?	.	23µM	?	.
CCC(=O)N1CCc2cc(Br)cc(S(=O)(=O)NCCc3ccccc3Cl)c21	16µM	/	/	21µM	/	/
COc1cc(CNCCc2ccc(F)cc2)ccc1OCc1ccc(Cl)nc1	18µM	.[9.22 µM]	-56	21µM	.	.
O=C(Nc1ccccc1C(=O)NC(Cc1ccccc1)C(=O)NC1CCCCC1)c1ccccc1 (stereo unspecified)	?	.	.	26µM	?	.
CC(=O)c1cccc(NC(=O)Cn2c(-c3cncs3)nc3ccccc32)c1	.	/	/	?	/	/
Cc1cn(CC(=O)NCC(C)c2ccccc2)c(=O)[nH]c1=O (stereo unspecified)	.	.	.	.	.	/
CCCS(=O)(=O)NC(=O)C1(C)CCN(C(=O)c2ccccc2C(F)(F)F)C1 (stereo unspecified)	.	/	.	.	/	/
COC(=O)[C@@]12CCCCN1[C@H](c1ccc(-c3cccc(Cl)c3)c(OC)c1)[C@H]1C(=O)N(C)C(=O)[C@H]12	18µM	.	.	?	?	.
CCCN1CCN(CCCNC(=O)CCN2C(=O)COc3ccccc32)CC1	.	.	.	.	.	.
CCc1ccc(NC(=O)CSc2nc3c(sc4ccccc43)c(=O)n2CCN(CC)CC)cc1	14.6µM	/	/	9.2µM	/	.
CC(C)CCNC(=O)COc1ccc(C(=O)c2ccccc2)cc1	18µM	?	?	?	.	.
O=C(CCCN1CCN(c2ccccc2)CC1)c1ccc(F)cc1	?	/	.	?	/	/
COc1cc2[nH]c(C(=O)N3CCc4ccccc4C3)cc2c(OC)c1OC	?	?	/	15µM	.	?
COc1ccc(CCNC(=O)c2cccc(Nc3nc4ccccc4nc3-n3nc(C)cc3C)c2)cc1OC	5.17µM	/	/	4.61µM	/	/
CCOC(=O)C1CCCN(C(=O)c2cc(Cl)ccc2Cl)C1 (stereo unspecified)	.	.	.	.	.	.
Cc1ccc(S(=O)(=O)C(CNC(=O)C(=O)NCc2ccccc2C)c2cccs2)cc1 (stereo unspecified)	?	/	/	?	/	.
Cc1cc(NC(=O)CSc2nnc(C(F)(F)F)n2C)no1	.	.	.	.	.	.
COc1cc(OC)c(NC(=O)CSc2cc(=O)n(C)c3ccc(Cl)cc23)cc1Cl	.	/	/	?	/	/
